SMILES strings stand for the structures. This is part of a sample that, as a whole, favours compounds with a hit. Of some 83,000 tested, about 20% had one in any assay.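 Step 1: grow cells in 96-well plates. Step 2: add test compound at a single concentration. Step 3: incubate 48 h. Step 4: record percent growth.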 The source made the active and inactive calls.

This assay has as its system RPMI-8226 leukemia. Nature of the assay: NCI-60 one-dose screen, 48 h (100 = growth as untreated, 0 = no growth, -100 = all killed). The following applies: 10 µM unless noted. Here is the method: Growth inhibition of the RPMI-8226 human tumor cell line is measured as a screen for anti-cancer activity. Cells are grown in 96 well plates and exposed to the test compound for 48 hours. Compounds are tested at a single concentration, which is 10^-5 M for most compounds. The reported endpoint is percent growth (GI% or GIPRCNT), where numbers from 0 - 100% represent growth inhibition, and numbers from -100% - 0 represent cell death. For example, a value of 40 represents 60% growth inhibition. A value of 0 means no net growth occurred over the course of the experiment. A value of -40 indicates 40% of cells at the beginning of the experiment died by the end of the experiment. A value of -100 means all cells are dead at the end of the experiment.
NCI-60 Human Tumor Cell Lines Screen was performed using the standard one-dose NCI protocol, which is described in more detail at https://dtp.cancer.gov/discovery_development/nci-60/default.htm.
Compounds with GIPRCNT values below 10 were considered active. Activity score was based on GIPRCNT using the following formula: […]
Score is 0 for GIPRCNT values of 100 or above, 50 for GIPRCNT values of 0, and 100 for GIPRCNT values of -100.
For the compound `Cc1cc(=O)oc2cc(Oc3nc(-c4ccccc4)cn4c(-c5ccccc5)cnc34)ccc12`, the growth was 51% (inactive).

Consider `Oc1cccc2c1NCCC2`, for which the growth is 14.9% (inactive).

As for `C=C(C)[C@@H]1CC[C@]2(C#N)CC[C@]3(C)[C@H](CC[C@@H]4[C@@]5(C)CCCNC(C)(C)[C@@H]5CC[C@]43C)[C@@H]12`, the growth was -18.6% (active).

Turning to `O=C1C(Nc2ccc(Br)cc2)=C(I)C(=O)c2ncccc21`, the growth is 6.59% (active).

Turning to `O=C(Nc1ncc(Cc2cc(C(F)(F)F)ccc2Cl)s1)C(=S)N1CCOCC1`, the growth is 81.9% (inactive).

With `O=C1C=CC2(O)OC(c3ccccc3)CC(=O)C2=C1O` (stereo not given), the growth is 64.3% (inactive).

With `O=C(COc1ccc(/C=C2\Oc3ccccc3C2=O)cc1)Nc1nccs1`, the growth was 40.4% (inactive).

On to `NC(=N\N=C/c1ccc(Cl)cc1Cl)/C(N)=N\N=C/c1ccc(Cl)cc1Cl`, for which the growth is 62.2% (inactive).

`O=C1/C(=C/c2cccc(Br)c2)COc2ccc(O)c(O)c21`: the growth was -12.7% (active).

Turning to `CCOc1cc(\C=N/N=C(N)/C(N)=N\N=C/c2ccc(O)c(OCC)c2)ccc1O`, the growth was 94.8% (inactive).

As for `CN(C)CCOc1ccc(/C(=C(/CCCCCCCCCC[P+](c2ccccc2)(c2ccccc2)c2ccccc2)c2ccccc2)c2ccccc2)cc1`, the growth is -48.3% (active).

Regarding `Nc1ccc(N)c2c1C(=O)c1cccc([N+](=O)[O-])c1C2=O`, the growth is 42.8% (inactive).

Consider `Cc1ccc(C2(C)NC(=O)N(CC(=O)Nc3cccc(C)c3)C2=O)cc1` (stereo not given), for which the growth is 67.8% (inactive).

For the compound `COc1cc(NC(=O)c2cncnc2Nc2ccc3c(ccn3Cc3cccc(F)c3)c2)cc(OC)c1`, the growth was 63.5% (inactive).

As to `C[C@@H]1N=C(c2ccc(Cl)cc2Cl)Nc2nc3ccccn3c2C1=O`, the growth is 75.2% (inactive).

Turning to `COc1ccc(Cn2cc(C(=O)N=Nc3c(O)[nH]c4ccc(Br)cc34)nn2)cc1`, the growth is 100% (inactive).

As to `Cn1cc(-c2ccc3c(Nc4cccc(NC(=O)Nc5cccc(F)c5)c4)ncnc3c2)cn1`, the growth was -25.4% (active).

In the case of `Cc1[nH]c(C2CC(c3ccc(C(F)(F)F)c(F)c3)=NN2C)c(C)c1C(=O)NCC(F)(F)F` (stereo not given), the growth is 92.4% (inactive).

On to `COC(=O)[C@H](C)NC(=O)c1ccc(NC(=O)c2[nH]c(C)c(Cl)c2Cl)c(OCCN)c1`, for which the growth was 96.9% (inactive).

As to `CCN(CC)c1ccc(/C=N/NC(=O)c2ccccc2Nc2ccnc(C(F)(F)F)c2)c(O)c1`, the growth was 26.5% (inactive).

Consider `CCCCCCC/C=N/NC(=O)c1ccc(-n2cc(-c3ccccc3)nn2)cc1`, for which the growth was 94.3% (inactive).

With `O=C(/C=C/c1ccc(Cl)cc1)c1ccc(-n2cc(CN3CCN(c4cc5c(cc4F)c(=O)c(C(=O)O)cn5C4CC4)CC3)nn2)cc1`, the growth was 11.5% (inactive).

As to `CCOC(=O)CC1C(CNC(=O)NC)OC(n2cnc3c(NC(=O)Nc4ccccc4)ncnc32)C1O[Si](C)(C)C(C)(C)C` (stereo not given), the growth is 11.2% (inactive).

Consider `O=C1C2C(c3cccs3)C=C(c3ccc(Cl)cc3)N2C(=S)N1c1ccccc1` (stereo not given), for which the growth is 99.3% (inactive).

With `C=CN(C(=O)N1CCN(c2cc3c(cc2F)c(=O)c(C(=O)O)cn3C2CC2)CC1)c1nc(-c2ccc(C)cc2)cs1`, the growth was 7.02% (active).

For the compound `CCOC(=O)CSc1nc2sc3c(c2c(=O)n1-c1ccccc1)CCCCC3`, the growth was 105% (inactive).

In the case of `CCCCCCCCOC(=O)c1c(C)[nH]c(/C=C2\N=C(c3ccc[nH]3)C=C2OC)c1C`, the growth was -21% (active).

For `O=C(Oc1ccccc1)c1cc(O)c(O)c(O)c1`, the growth is 65.7% (inactive).

Turning to `Cc1nc2c(c(-c3ccccc3)n1)Cc1c(ccc3ccccc13)O2`, the growth was 87% (inactive).

Consider `C#Cc1c(I)n(C2OC(CO[Si](C)(C)C(C)(C)C)C3OC(C)(C)OC32)c(=O)[nH]c1=O` (stereo not given), for which the growth is -66.8% (active).

As for `COc1ccc(N/N=C/c2ccc3c(c2)Sc2ccccc2N3C)cc1`, the growth was 78.2% (inactive).

With `COc1cc2cc(Oc3ccc(NC(=O)Nc4ccc(Cl)c(Cl)c4)cc3)c(C)nc2cc1OCCN1CCCCC1`, the growth was 79.1% (inactive).

Regarding `COC(=O)[C@@H](Cc1c[nH]c2ccccc12)NC[C@@H](O)CN1C(=O)/C(=C\c2cc(OC)c(OC)c(OC)c2)c2ccccc21`, the growth is 6.06% (active).

Regarding `CC(=O)[C@H]1CC[C@]2(C)[C@@H]1CC[C@@H]1[C@@]3(C)C/C(=C/c4cccnc4)C(=O)C(C)(C)[C@@H]3CC[C@]12C`, the growth was 8.88% (active).

In the case of `CCCC[N+]1(C)CCN=C1Cc1ccccc1` (stereo not given), the growth is 75.7% (inactive).

As for `CCOC(=O)c1ccc2c(c1)c1c(C)c3cnccc3c(C)c1n2C`, the growth is -29.7% (active).

As for `CSc1nn2c(-c3cc4cc(Br)ccc4oc3=O)ccnc2c1C#N`, the growth is 103% (inactive).

Consider `CN1/C(=C/C=C/c2n(Cc3ccc4ccccc4c3)c(Cl)c(Cl)[n+]2Cc2ccc3ccccc3c2)Oc2ccccc21`, for which the growth was -53.1% (active).

With `CCOC(=O)c1ccc2c(c1)[n+](=O)c(C(C)=O)c(C(F)(F)F)n2[O-]`, the growth was 8.56% (active).

As to `COC(=O)c1cc(-c2cc(OC)c(OC)c(OC)c2)[nH]c1N/N=C/c1c(Cl)cccc1Cl`, the growth was 18.4% (inactive).

The values above are taken from PubChem BioAssay (NCI).
